# Test results from PubChem BioAssay (EPA / NIEHS).
# Results filed as inconclusive are left out. Calls of active or inactive are those of the source. The calls were made as follows, unless noted: active = hit-call score of the fitted dose curve at least 0.9, where 1 is the maximum; inconclusive = response in the unintended direction; inactive = score below 0.9.
# Columns and labels:
# [1] = CEETOX_H295R_MTT_cell_viability: Viability Assessment in the CeeTox HT-H295R MTT Assay (AID 2283718; active = hit-call score of the fitted dose curve at least 0.9, where 1 is the maximum; inactive = score below 0.9)
# Summary of the method: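 MTT reduction (0.5 mg/ml, 4 h at 37 C; absorbance at 570 and 650 nm) gave viability as background-corrected percent change versus controls. H295R cells had 48 h forskolin (10 uM) prestimulation, then 48 h chemical exposure at 0.1% DMSO.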
# [2] = ACEA_AR_agonist_AUC_viability: ACEA Biosciences xCELLigence Real-Time Cell Analysis on Androgen Receptor Agonism for Viability (AID 2283775);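 as to AC50: viability read 80 hours after compound addition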
# Summary of the method: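 Viability endpoint from xCELLigence impedance in 22Rv1 prostate cells at 80 h. Eight-point series, 100 uM maximum final.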
# [3] = ACEA_AR_antagonist_AUC_viability: ACEA Biosciences xCELLigence Real-Time Cell Analysis on Androgen Receptor Antagonism for Viability (AID 2283776);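 also: 22Rv1 human prostate cancer cells growing on impedance electrode plates; area under impedance growth curve at 80 h after dosing as viability; hits lower the growth signal relative to DMSO meaning cytotoxicity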
# Summary of the method: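 Real-time electrical impedance tracks 22Rv1 proliferation after continuous compound exposure (top 100 uM final, 1:4 steps, 8 concentrations). The 80 h area-under-curve serves as the cytotoxicity readout relative to DMSO.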
# [4] = ACEA_ER_AUC_viability: ACEA Biosciences xCELLigence Real-Time Cell Analysis on Estrogen Receptor Agonism for Viability (AID 2283782);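 also: hit means loss of impedance signal meaning reduced cell growth or viability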
# Summary of the method: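 Viability endpoint: reduced impedance area under the curve relative to DMSO, recorded by real-time electrode sensing over ~80 h of continuous exposure. Duplicate plates of T47D in hormone-depleted medium; eight concentrations, 1:4 dilutions, 100 uM maximum.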
# [5] = molecular target: Luciferin 4-monooxygenase (Photinus pyralis) (UniProt P08659); experiment: CCTE_Simmons_QuantiLum_inhib_2: CCTE's Firefly Luciferase Inhibition Assay, Simmons Lab (AID 2283767);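 as to AC50: potency for inhibitors that lower luciferase luminescence relative to DMSO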
# Luciferin 4-monooxygenase (Photinus pyralis), sequence (P08659 whole entry, looked up): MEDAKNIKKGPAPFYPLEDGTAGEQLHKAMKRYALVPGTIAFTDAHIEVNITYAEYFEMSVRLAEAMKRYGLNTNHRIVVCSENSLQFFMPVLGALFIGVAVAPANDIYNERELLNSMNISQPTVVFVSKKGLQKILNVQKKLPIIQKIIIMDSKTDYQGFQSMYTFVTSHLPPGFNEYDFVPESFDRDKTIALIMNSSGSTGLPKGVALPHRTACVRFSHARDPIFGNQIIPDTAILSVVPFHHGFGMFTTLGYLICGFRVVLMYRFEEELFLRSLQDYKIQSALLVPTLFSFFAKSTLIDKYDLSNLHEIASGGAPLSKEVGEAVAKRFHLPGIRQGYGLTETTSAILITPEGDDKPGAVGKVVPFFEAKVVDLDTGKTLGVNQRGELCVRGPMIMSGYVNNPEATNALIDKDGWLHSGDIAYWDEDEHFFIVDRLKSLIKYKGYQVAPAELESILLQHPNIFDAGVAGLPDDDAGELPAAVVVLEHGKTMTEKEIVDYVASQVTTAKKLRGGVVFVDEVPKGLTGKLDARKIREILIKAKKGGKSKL
# Summary of the method: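 Cell-free QuantiLum luciferase, 5 ng/well; compounds 5 nM–87.5 uM final, 8 conc, 0.5% DMSO; 30 min, 37C, dark. Detection reagent (150 uM D-luciferin, 147 uM dATP, CoA, DTT, pH 7.8 final) injected per well, kinetic luminescence. Triplicate biological replicates.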
# [6] = STM_H9_OrnCyssISnorm_ratio: Stemina devTOX quickPredict H9 human embryonic stem cell (hESC)-based Assay for Ornithine (ORN):Cystine (CYSS) Ratio (AID 2283714)
# Summary of the method: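 Ratio of internal-standard-normalized ornithine to cystine, measured by UPLC-HRMS in spent media from the last 24 h. H9 cells kept pluripotent, dosed 72 h with daily media and compound renewal; DMSO 0.1% serves as baseline.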
# [7] = system: chicken Androgen Receptor (AR), gene 422165; experiment: ATG_chAR_XSP1: Attagene TRANS-FACTORIAL Multi-Species (XSP1) HepG2 Assay for chicken Androgen Receptor (AR) (AID 2283768)
# Summary of the method: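 Reporter mRNA read by RT-PCR with fluorescent labelling and capillary electrophoresis 24 h after chemical dosing of transiently transfected HepG2 cells. Chicken AR-Gal4 chimera, partially stimulated with 3 nM 6-alpha-fluorotestosterone; activity fitted upward relative to DMSO.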
# [8] = system: frog Androgen Receptor (AR), gene 399456; experiment: ATG_frAR_XSP1: Attagene TRANS-FACTORIAL Multi-Species (XSP1) HepG2 Assay for frog Androgen Receptor (AR) (AID 2283770)
# Procedure: ATG_XSP1_multi-species_TRANS is a cell-based, multiplexed assay created by modifying the existing Attagene TRANS-FACTORIAL system to include a panel of nuclear receptors from some or all the following species: human (Homo sapiens), mouse (Mus musculus), frog (Xenopus laevis), zebrafish (Danio rerio), chicken (Gallus gallus), and turtle (Chrysemys picta). The ECOTOX-FACTORIAL format uses HepG2, a human liver cell line, with measurements taken at 24 hours after chemical dosing in a 24-well plate. Xsp1 included 3 nM 6-alpha-fluorotestosterone to partially stimulate the androgen receptor.ATG_frAR_XSP1 is one of 29 assay components measured or calculated from the ATG_XSP1_multi-species_TRANS assay. It is designed to make measurements of mRNA induction, a form of inducible reporter, as detected with fluorescence intensity signals by Reverse transcription polymerase chain reaction (RT-PCR) and Capillary electrophoresis technology.The assay endpoint ATG_frAR_XSP1 was analyzed in the positive analysis fitting direction relative to DMSO as the negative control and baseline of activity. […] Furthermore, this assay endpoint can be referred to as a primary readout, because this assay has produced multiple assay endpoints where this one serves a reporter gene function. […]
# [9] = molecular target: zebrafish Estrogen Receptor (ESR1), esr1 (gene 259252) (UniProt P57717); experiment: ATG_zfER1_XSP1: Attagene TRANS-FACTORIAL Multi-Species (XSP1) HepG2 Assay for zebrafish Estrogen Receptor (ESR1) (AID 2283772)
# zebrafish Estrogen Receptor (ESR1), esr1 (gene 259252), sequence (P57717 whole entry, looked up, the tested form may be a part): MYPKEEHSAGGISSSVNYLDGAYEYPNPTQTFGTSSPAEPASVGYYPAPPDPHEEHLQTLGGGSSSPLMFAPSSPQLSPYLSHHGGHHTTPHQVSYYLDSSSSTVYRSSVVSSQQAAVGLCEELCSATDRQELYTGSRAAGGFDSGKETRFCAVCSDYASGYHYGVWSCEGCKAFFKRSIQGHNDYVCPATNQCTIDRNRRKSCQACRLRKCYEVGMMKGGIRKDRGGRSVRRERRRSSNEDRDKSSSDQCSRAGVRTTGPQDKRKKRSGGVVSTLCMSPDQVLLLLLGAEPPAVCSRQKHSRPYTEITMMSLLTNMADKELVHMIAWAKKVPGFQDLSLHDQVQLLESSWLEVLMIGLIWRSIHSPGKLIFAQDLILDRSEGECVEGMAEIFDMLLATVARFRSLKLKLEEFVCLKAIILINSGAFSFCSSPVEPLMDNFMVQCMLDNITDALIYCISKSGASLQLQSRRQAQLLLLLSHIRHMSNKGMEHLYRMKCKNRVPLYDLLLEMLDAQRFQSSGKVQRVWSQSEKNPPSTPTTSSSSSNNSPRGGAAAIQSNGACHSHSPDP
# Summary of the method: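 HepG2 cells were transiently transfected with multiplexed GAL4-UAS reporter units driven by chimeric NR-GAL4 proteins, dosed for 24 h with 3 nM 6-alpha-fluorotestosterone present, and reporter mRNA quantified by RT-PCR and capillary electrophoresis versus DMSO.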
# [10] = system: zebrafish Estrogen Receptor (ESR2B), gene 317733; experiment: ATG_zfER2b_XSP1: Attagene TRANS-FACTORIAL Multi-Species (XSP1) HepG2 Assay for zebrafish Estrogen Receptor (ESR2B) (AID 2283773)
# Summary of the method: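 Medium contained 3 nM 6-alpha-fluorotestosterone. Reporter mRNA induction by exogenous zebrafish ER2b-Gal4 chimera was read 24 h post-dose in transiently transfected HepG2 cells, using RT-PCR, fluorescent labelling, HpaI digestion and capillary electrophoresis.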
# [11] = system: frog Estrogen Receptor (ESR2), gene 100174814; experiment: ATG_frER2_XSP1: Attagene TRANS-FACTORIAL Multi-Species (XSP1) HepG2 Assay for frog Estrogen Receptor (ESR2) (AID 2283774)
# Summary of the method: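 Reporter mRNA from a multiplexed TRANS system, measured by RT-PCR with fluorescent labelling and capillary electrophoresis, 24 hours after chemical exposure. Human HepG2 liver cells carried exogenous frog ER-Gal4 chimera; medium included 3 nM 6-alpha-fluorotestosterone; increases versus DMSO analysed.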
# [12] = system: frog Estrogen Receptor (ESR1), gene 398734; experiment: ATG_frER1_XSP1: Attagene TRANS-FACTORIAL Multi-Species (XSP1) HepG2 Assay for frog Estrogen Receptor (ESR1) (AID 2283777)
# Summary of the method: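 HepG2 cells transiently transfected with GAL4-UAS reporter units and frog ER–Gal4 chimera were dosed for 24 h with 3 nM 6-alpha-fluorotestosterone present. Reporter mRNA was measured by RT-PCR and capillary electrophoresis; gain of signal fitted versus DMSO.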
# [13] = system: zebrafish Estrogen Receptor (ESR2A), gene 317734; experiment: ATG_zfER2a_XSP1: Attagene TRANS-FACTORIAL Multi-Species (XSP1) HepG2 Assay for zebrafish Estrogen Receptor (ESR2A) (AID 2283778)
# Summary of the method: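 Reporter transcripts were quantified by RT-PCR, 6-FAM labelling, HpaI digestion and capillary electrophoresis after 24 h dosing. The cells were HepG2 transiently carrying a zebrafish ER2a–Gal4 construct plus multiplexed UAS reporters; medium contained 3 nM 6-alpha-fluorotestosterone.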
# [14] = molecular target: chicken Estrogen Receptor (ESR1), ESR1 (gene 396099) (UniProt P06212); experiment: ATG_chERa_XSP1: Attagene TRANS-FACTORIAL Multi-Species (XSP1) HepG2 Assay for chicken Estrogen Receptor (ESR1) (AID 2283779)
# chicken Estrogen Receptor (ESR1), ESR1 (gene 396099), sequence (P06212 whole entry, looked up, the tested form may be a part): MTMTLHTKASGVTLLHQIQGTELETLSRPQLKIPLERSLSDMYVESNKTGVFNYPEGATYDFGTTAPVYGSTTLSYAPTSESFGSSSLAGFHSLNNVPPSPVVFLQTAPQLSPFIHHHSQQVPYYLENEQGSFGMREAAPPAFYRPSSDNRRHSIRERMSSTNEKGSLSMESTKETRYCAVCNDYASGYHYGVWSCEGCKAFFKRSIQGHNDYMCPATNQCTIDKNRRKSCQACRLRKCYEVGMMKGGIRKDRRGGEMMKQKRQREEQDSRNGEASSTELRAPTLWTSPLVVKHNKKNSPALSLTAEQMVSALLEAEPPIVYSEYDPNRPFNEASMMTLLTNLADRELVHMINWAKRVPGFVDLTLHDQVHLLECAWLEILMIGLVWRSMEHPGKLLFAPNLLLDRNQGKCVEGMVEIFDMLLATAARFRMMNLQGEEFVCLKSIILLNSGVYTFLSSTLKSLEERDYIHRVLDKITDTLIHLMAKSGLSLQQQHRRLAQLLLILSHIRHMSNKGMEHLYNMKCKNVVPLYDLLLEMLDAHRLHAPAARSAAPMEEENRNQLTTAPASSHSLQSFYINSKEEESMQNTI
# Summary of the method: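 Trans-activation of an exogenous chicken ERα–Gal4 chimera read as reporter transcript (RT-PCR, fluorescent labeling, capillary electrophoresis) after 24 h compound exposure of transfected HepG2; medium held 3 nM 6-alpha-fluorotestosterone. Positive-direction fit against DMSO.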
# [15] = molecular target: Estrogen receptor (Homo sapiens) (UniProt P03372); experiment: ATG_hERa_XSP1: Attagene TRANS-FACTORIAL Multi-Species (XSP1) HepG2 Assay for human Estrogen Receptor (ESR1) (AID 2283780)
# Estrogen receptor (Homo sapiens), sequence (P03372 whole entry, looked up, the tested form may be a part): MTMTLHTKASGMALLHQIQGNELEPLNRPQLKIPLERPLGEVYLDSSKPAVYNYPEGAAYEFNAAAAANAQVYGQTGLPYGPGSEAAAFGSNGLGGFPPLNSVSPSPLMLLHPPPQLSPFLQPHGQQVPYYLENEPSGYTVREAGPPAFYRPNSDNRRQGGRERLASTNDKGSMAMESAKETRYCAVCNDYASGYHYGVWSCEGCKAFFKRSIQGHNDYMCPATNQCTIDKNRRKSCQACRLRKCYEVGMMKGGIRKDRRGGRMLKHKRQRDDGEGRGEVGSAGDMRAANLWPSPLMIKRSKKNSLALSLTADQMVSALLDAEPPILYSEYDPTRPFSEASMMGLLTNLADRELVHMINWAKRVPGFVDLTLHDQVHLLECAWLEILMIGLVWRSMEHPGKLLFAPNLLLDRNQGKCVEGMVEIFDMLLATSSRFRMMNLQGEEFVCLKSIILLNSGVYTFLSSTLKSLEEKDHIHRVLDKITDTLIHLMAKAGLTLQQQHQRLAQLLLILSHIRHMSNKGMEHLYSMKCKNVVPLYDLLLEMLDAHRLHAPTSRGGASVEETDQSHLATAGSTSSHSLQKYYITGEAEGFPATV
# Summary of the method: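 Reporter transcripts from multiplexed GAL4-UAS units driven by NR-Gal4 chimeras in transiently transfected HepG2 were measured by RT-PCR with capillary electrophoresis 24 h post-dose, with 3 nM 6-alpha-fluorotestosterone present; gain-of-signal relative to DMSO.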
# [16] = system: turtle Estrogen Receptor (ESR1), gene 101933533; experiment: ATG_trERa_XSP1: Attagene TRANS-FACTORIAL Multi-Species (XSP1) HepG2 Assay for turtle Estrogen Receptor (ESR1) (AID 2283781)
# Summary of the method: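 Transactivation measured 24 h post-dose as reporter mRNA (RT-PCR, fluorescent capillary electrophoresis) from an NR-Gal4 turtle ER construct in HepG2. Medium included 3 nM 6-alpha-fluorotestosterone; increase over DMSO fitted.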
# [17] = system: turtle Androgen Receptor (AR), gene 101947425; experiment: ATG_trAR_XSP1: Attagene TRANS-FACTORIAL Multi-Species (XSP1) HepG2 Assay for turtle Androgen Receptor (AR) (AID 2283786)
# Summary of the method: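 Partial androgen stimulation is provided by 3 nM 6-alpha-fluorotestosterone in a multi-species trans-factorial panel expressing a turtle AR–GAL4 fusion in HepG2. After 24 h, reporter mRNA is measured by RT-PCR and capillary electrophoresis and fitted upward against DMSO.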
smiles,measurement,setting,value
Cc1ccc(C(C)c2ccc(C)c(C)c2)cc1C,outcome,[1],inactive
same,outcome,[2],inactive
same,outcome,[3],inactive
same,AC50,[4],50000 nM (active)
c1ccc2c(c1)ccc1cc3c(ccc4ccccc43)cc12,AC50,[5],105 nM (active)
same,AC50,[2],341 nM (active)
same,AC50,[3],287 nM (active)
C=COCCCC,outcome,[1],inactive
same,outcome,[4],inactive
O=C1CCCCCCCCCCC(=O)OCCO1,outcome,[6],inactive
same,AC50,[4],68300 nM (active)
Cc1ccc(N/N=c2\c(=O)cc/c(=N/Nc3ccc(S(=O)(=O)O)cc3)c2=O)c(C)c1,AC50,[5],53800 nM (active)
same,AC50,[3],8300 nM (active)
same,outcome,[4],inactive
O=C(c1ccccc1)c1ccc(O)c(O)c1O,outcome,[5],inactive
CO[Si](CCC1CCC2OC2C1)(OC)OC (stereo not given),outcome,[1],inactive
same,AC50,[4],37700 nM (active)
O=C(c1ccc(O)cc1)c1ccc(O)cc1O,AC50,[7],1560 nM (active)
same,AC50,[8],2780 nM (active)
same,AC50,[9],1760 nM (active)
same,AC50,[10],1230 nM (active)
same,AC50,[11],729 nM (active)
same,AC50,[12],664 nM (active)
same,AC50,[13],426 nM (active)
same,AC50,[14],1280 nM (active)
same,AC50,[15],1270 nM (active)
same,AC50,[16],879 nM (active)
same,AC50,[17],2690 nM (active)
C1=CCCC1,outcome,[1],inactive
same,outcome,[4],inactive
